# ERa coact inh: blocks coactivator binding to human estrogen receptor alpha | inhibition, % at 25.6 µM | hit rate 1.7% among 86,000 | P03372 | TR-FRET ER-alpha LBD / SRC-1 peptide, estradiol-bound; in the data active = inhibition above about 50%
# Smad3 FoxH1 inh: inhibitors of human Smad3 transcription factor binding; TR-FRET Smad3/Dy647-FoxH1 peptide binding, europium anti-His; AID 630; hit rate 0.29% among 88,000; inhibition, % at 25 µM; P84022;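 active = compounds that reduce the energy-transfer binding signal between the protein and its labelled peptide by more than half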
# Calb biofilm kill: kills Candida albicans biofilms | C. albicans biofilm + clotrimazole, Alamar Blue | inhibition, % at 6 µM | hit rate 0.14% among 85,000;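 active = inhibition above 20%; inactive = inhibition below 20%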;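 also: preformed 24 hr biofilms exposed to compound for 48 hr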
# ERa SRC1 pot: enhances coactivator binding to human estrogen receptor alpha. TR-FRET ERalpha-LBD/SRC-Cy5 coactivator binding, 2 h; 100 = basal binding, no effect. AID 639. hit rate 1.3% among 86,000. P03372. coactivator binding (% of control), % at 25.6 µM; in the data active = activity above about 200%;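 also: binding measured in presence of low estradiol as agonist stimulus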
# FAK blocker: inhibitors of human focal adhesion kinase | inhibition, %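 (tested at 7 µM)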 | AID 727 | biochemical FAK kinase activity assay | hit rate 0.84% among 97,000 | Q05397
# ERb SRC1 inh: blocks coactivator binding to human estrogen receptor beta. TR-FRET ER-beta LBD / SRC1-Cy5 peptide binding; receptor agonist-loaded with 1 µM estradiol. Q92731. hit rate 1.3% among 86,000. inhibition, % at 25.6 µM. AID 633;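 active = compounds whose percent inhibition of the receptor-coactivator binding signal exceeds about 50% in the single-dose screen, limit read from the data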
# FAK inh conf: FAK (human) inhibition confirmed. shares compounds with FAK blocker. AID 794. FAK kinase biochemical inhibition assay. hit rate 28% among 750. inhibition, % at 7 µM
# Numbers stand for hits; i = inactive; nt = no result shown; [ ] = dose if it differs, or a comment. This is a sample that favours compounds with a hit; in the whole collection about 3.3% have one here. Rule as the data show it, unless noted: active = inhibition above about 19%; inactive = the rest.
SMILES,ERa coact inh,Smad3 FoxH1 inh,Calb biofilm kill,ERa SRC1 pot,FAK blocker,ERb SRC1 inh,FAK inh conf
COc1ccc(OC)c(N2C(=O)[C@@H]3C(c4ccccc4Cl)=NO[C@@H]3C2=O)c1,79,i,i,i,19,79,i
CCOC(=O)c1cnc(SCC(=O)Nc2nc(C)c(C)s2)nc1N,i,i,i,i,i,i,nt
Cc1ccc(-n2c(C)cc(/C=N/Nc3ccc([N+](=O)[O-])cn3)c2C)cc1,nt,nt,nt,nt,i,nt,nt
Cc1oc2c(O)c(O)ccc2c(=O)c1-c1cnn(-c2ccccc2)c1,nt,nt,nt,nt,i,nt,nt
COc1ccc2cc3cc(C(=O)Nc4cc(OC)c(OC)c(OC)c4)oc3nc2c1,i,i,i,i,i,i,nt
C[C@H]1CC(C)(C)C[C@@](OCCN2CCCCC2)(c2ccccc2)C1,nt,i,nt,nt,nt,nt,nt
Cc1ccc(-c2n[nH]c(=S)n2/N=C/C=C\c2ccccc2[N+](=O)[O-])cc1,52,i,i,270[fluorescence artefact?],29,i,i
COc1ccc(C2=NO[C@@H]3C(=O)N(c4c(C)cccc4C)C(=O)[C@H]23)cc1OC,i,i,i,i,i,i,nt
Cc1nnc(-n2ncc(C#N)c2N)c2nn(-c3ccccc3F)c(C)c12,i,i,i,i,i,i,nt
N#CC[N+]1(Cc2ccccn2)CCCC1,nt,i,nt,nt,nt,nt,nt
O=C(c1cc2ccccc2oc1=O)N(Cc1ccco1)CC1CCCO1 (centres undefined),i,i,i,i,i,i,nt
Cc1ccc(-c2nc(N)c3c(-c4ccc(C)cc4)nn(C(C)(C)C)c3n2)cc1,nt,nt,nt,nt,i,nt,nt
Cc1ccc(S(=O)(=O)N2CCCN(S(=O)(=O)c3ccc4c(c3)OCCO4)CC2)cc1,i,i,i,i,i,i,nt
CC(C)C(=O)Cc1ccc2ccccc2n1,nt,i,nt,nt,nt,nt,nt
C1CCN(CC[C@@H]2CCCCN2)CC1,nt,i,nt,nt,nt,nt,nt
O=C(O)c1ccccc1CN1CCC[C@@H](C(=O)O)C1,nt,i,nt,nt,nt,nt,nt
CCOc1ccc(S(=O)(=O)Nc2ccccc2SC)c2cccnc12,i,i,i,i,20,i,i
Cc1ccc(C(=O)NCc2nnc(SCC(=O)Nc3sc4c(c3C#N)CCCC4)n2C)cc1,i,i,i,i,i,i,nt
O=C1C2CC=C(Cl)CC2C(=O)N1CCN1CCOCC1 (centres undefined),i,i,i,i,i,i,nt
COc1ccc(Cl)c(S(=O)(=O)N2CCCC2)c1,i,i,i,i,i,i,nt
O=c1[nH]nnc2sc3c(c12)CCCC3,i,i,i,i,27,i,i
CCC(c1nnnn1C(C)C)N1CCN(C2CCCC2)CC1 (centres undefined),i,i,i,i,i,i,nt
NC(=O)c1sc2nc3c(c(-c4ccco4)c2c1N)CCC3,i,i,nt,i,34,54[fluorescence artefact?],20
CCC1=NNc2cccc3c(OC)ccc1c23,99[fluorescence artefact?],65[fluorescence artefact?],i,i,82,100[fluorescence artefact?],26
CN(C)c1cc2c(c(N(C)C)c1)C(=O)c1ccccc1C2=O,nt,nt,nt,nt,49,nt,24
SMILES,ERa coact inh,Smad3 FoxH1 inh,Calb biofilm kill,ERa SRC1 pot,FAK blocker,ERb SRC1 inh,FAK inh conf
O=C(Nc1ccccc1N1CCCCC1)c1ccco1,i,i,i,i,24,i,i
O=C(Oc1ccc(-c2cnc3ccccc3n2)cc1)c1ccc(Br)o1,i,i,i,489,47,i,24
COc1ccc2cc3cc(C(=O)Nc4ccc5c(c4)OCCO5)oc3nc2c1,71[fluorescence artefact?],i,i,209,43,i,i
O=C(CNC(=O)c1ccc([N+](=O)[O-])cc1)N/N=C\c1ccc(OC(=O)c2ccccc2)cc1,nt,nt,nt,nt,25,nt,i
CC(C)OC(=O)c1c(F)c(F)c(N2CCOCC2)c(F)c1F,i,i,i,i,i,i,nt
CC(=O)n1nc(-c2cccc(C)c2)nc1SCC(=O)Nc1ccccc1,nt,nt,nt,nt,19,nt,i
CN(CCCNC(=O)c1cn(C)c2ccc(S(=O)(=O)N(C)C)cc2c1=O)c1ccccc1,i,i,i,i,i,i,nt
CC1CCCN(Cc2c(O)ccc3c(=O)c(-c4nc5ccccc5s4)c(N)oc23)C1 (centres undefined),nt,nt,nt,nt,34,nt,i
COc1nnc(-c2ccc(N3CCCCC3)c(NC(C)=O)c2)c2ccccc12,i,i,i,i,20,i,19
c1cc2ccc3ccc(CN4CCOCC4)c4ccc(c1)c2c34,i,i,i,i,41,i,41
COc1cc(C2CC(=O)c3cnc(N4CCN(Cc5ccccc5)CC4)nc3C2)cc(OC)c1OC (centres undefined),i,i,i,i,19,i,i
CCN(CC)CCCOc1nc(C)nc2c1oc1ccccc12,i,i,i,i,19,i,i
